# Assay results: PubChem BioAssay (NCATS)
# “And” between values parts separate entries of the source, which are not always exact repeats. Equal values may be shown once. A number with no mark means an inactive call. Results filed as inconclusive are left out. Where a call stands in place of a potency, no number is given. The source made the active and inactive calls. Unless noted, the call rests on the fitted dose curve; in most records, active means well fitted curve in the direction sought with a large enough effect; inconclusive means small, poorly fitted or top-dose-only effect, or another doubt; inactive means no such curve, though single readings can be large; an effect the other way counts as inactive or inconclusive. Peptide text beside a SMILES is read from it.
# Experiments:
# [1] = target: Tyrosine-protein kinase Yes (Homo sapiens) (UniProt P07947); assay: qHTS for small molecule inhibitors of Yes1 kinase: Primary Screen (AID 686947); further: nearly all actives have a fitted effect of over 60% in size; further: potency means the concentration at half of the fitted maximal effect
# Chain of Tyrosine-protein kinase Yes (Homo sapiens) (P07947 whole entry, looked up): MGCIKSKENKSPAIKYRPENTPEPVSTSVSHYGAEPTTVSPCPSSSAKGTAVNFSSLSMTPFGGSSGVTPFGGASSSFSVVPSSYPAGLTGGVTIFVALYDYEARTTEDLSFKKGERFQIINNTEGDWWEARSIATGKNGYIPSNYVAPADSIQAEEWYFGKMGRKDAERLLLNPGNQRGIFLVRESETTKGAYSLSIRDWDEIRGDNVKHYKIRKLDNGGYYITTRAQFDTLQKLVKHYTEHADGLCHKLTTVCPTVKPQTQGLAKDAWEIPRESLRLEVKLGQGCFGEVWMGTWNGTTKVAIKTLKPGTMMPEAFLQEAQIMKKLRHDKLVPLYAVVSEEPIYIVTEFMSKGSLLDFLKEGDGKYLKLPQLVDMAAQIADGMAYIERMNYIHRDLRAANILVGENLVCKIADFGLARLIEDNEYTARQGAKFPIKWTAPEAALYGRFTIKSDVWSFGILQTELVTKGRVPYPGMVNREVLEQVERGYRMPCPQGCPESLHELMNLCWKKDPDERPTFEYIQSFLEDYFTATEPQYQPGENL
# In short: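 ADP-Glo luminescence reports ADP formed by 4 nM Yes1 phosphorylating poly(E4Y) (0.3 mg/mL) with 0.1 mM ATP for 60 min at room temperature, following 20 min compound preincubation; normalised between DMSO wells with and without enzyme.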
# [2] = qHTS for small molecule inhibitors of Yes1 kinase: Counter Assay (AID 686950);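 further: no kinase present so only ADP-Glo detection of a fixed ADP amount is tested; luminescence from ADP-Glo reporting ADP in a fixed ATP and ADP mixture; series mostly up to about 77 µM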
# In short: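 Measuring interference with ADP-Glo, the assay ran 60 min at room temperature on an ATP/ADP mix lacking enzyme. Values were normalized to ATP-plus-ADP (maximum) and ATP-only (minimum) DMSO controls.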
# [3] = target: Arylsulfatase A (Homo sapiens) (UniProt P15289); assay: qHTS screen for enhancers of Arylsulfatase A (ASA1): LOPAC Validation Assay (AID 720538); further: potency means the concentration at half of the fitted maximal effect
# Chain of Arylsulfatase A (Homo sapiens) (P15289 whole entry, looked up): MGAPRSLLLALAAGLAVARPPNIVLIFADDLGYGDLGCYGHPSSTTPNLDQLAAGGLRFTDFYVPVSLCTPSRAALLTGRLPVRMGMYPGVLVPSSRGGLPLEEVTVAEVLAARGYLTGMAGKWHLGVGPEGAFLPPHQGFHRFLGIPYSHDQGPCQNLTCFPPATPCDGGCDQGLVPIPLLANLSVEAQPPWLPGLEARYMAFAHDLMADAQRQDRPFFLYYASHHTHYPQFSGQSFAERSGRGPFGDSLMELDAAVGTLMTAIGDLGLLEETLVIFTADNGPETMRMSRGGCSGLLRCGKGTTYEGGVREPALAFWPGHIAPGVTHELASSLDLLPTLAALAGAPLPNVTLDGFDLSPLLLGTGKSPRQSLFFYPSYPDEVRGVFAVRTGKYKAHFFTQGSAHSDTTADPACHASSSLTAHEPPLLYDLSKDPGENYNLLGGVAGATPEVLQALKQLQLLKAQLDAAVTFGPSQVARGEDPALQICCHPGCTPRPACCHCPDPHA
# In short: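 SV40-transformed fibroblasts from an MLD patient (ASA-I179S) were treated with compound for 48 h at 37 C. They were then lysed with 0.5 mM pNCS substrate (final) for 14 h at room temperature and stopped with NaOH; signal read by fluorescence (Ex 525/Em 598 nm), with increase denoting enhanced activity.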
# [4] = qHTS for Activators of Parkin Expression: LOPAC Validation Assay (NLuc Reporter) (AID 720572)
# In short: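 Cells harboring the Parkin-promoter coincidence reporter were treated for 24 h at seven concentrations. NLuc output was measured sequentially after the FLuc channel and scaled between DMSO and positive control values.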
# [5] = qHTS for Activators of Parkin Expression: LOPAC Validation Assay (FLuc Reporter) (AID 720573; further: potency means the concentration at half of the fitted maximal effect)
# In short: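 Neuronal cell line stably expressing FLuc/NLuc coincidence reporter under the Parkin promoter, 1,500 cells/well, dosed 24 h after seeding in 7-point series for 24 h at 37 C. FLuc luminescence read; normalized to DMSO and positive control (100%).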
# [6] = target: Peroxisome proliferator-activated receptor alpha (Homo sapiens) (UniProt Q07869); assay: qHTS assay for small molecule agonists of the peroxisome proliferator-activated receptor alpha (PPARalpha) signaling pathway (AID 651778); details: PathHunter PPARalpha complementation, chemiluminescence, 6 h; stronger effect = higher value
# Chain of Peroxisome proliferator-activated receptor alpha (Homo sapiens) (Q07869 whole entry, looked up): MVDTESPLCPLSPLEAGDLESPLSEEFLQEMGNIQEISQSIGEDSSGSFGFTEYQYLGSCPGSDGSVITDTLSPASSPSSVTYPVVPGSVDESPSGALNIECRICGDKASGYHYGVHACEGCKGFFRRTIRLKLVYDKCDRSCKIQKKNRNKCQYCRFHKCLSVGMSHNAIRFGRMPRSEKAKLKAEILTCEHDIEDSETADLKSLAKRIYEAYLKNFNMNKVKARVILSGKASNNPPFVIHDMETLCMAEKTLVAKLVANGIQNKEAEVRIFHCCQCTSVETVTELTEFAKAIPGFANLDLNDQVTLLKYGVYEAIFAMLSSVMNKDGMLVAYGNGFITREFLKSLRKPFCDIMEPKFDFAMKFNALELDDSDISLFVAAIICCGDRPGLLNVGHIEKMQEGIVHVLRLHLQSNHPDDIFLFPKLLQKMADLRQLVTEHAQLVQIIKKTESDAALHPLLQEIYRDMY
# In short: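 Cells plated at 2,000/well and held overnight at 37 C, 5% CO2, then compound added by pin tool for 6 hr; after PathHunter detection reagent and 60 min at room temperature, chemiluminescence from enzyme complementation was read.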
# [7] = qHTS assay for small molecule agonists of the antioxidant response element (ARE) signaling pathway measured by Nrf2-dependant transcriptional activity (AID 720636; active means well fitted curve in the direction sought with a large enough effect in the repeat runs; an effect the other way counts as inactive or inconclusive)
# In short: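 Nrf2-dependent transcription read as ONE-Glo luciferase signal from ARE-luc HepG2 reporter cells after 16 hr compound treatment at 37 C, 5% CO2, in assay medium with 1% dialyzed FBS.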
# [8] = qHTS assay for small molecule agonists of the antioxidant response element (ARE) signaling pathway measured by Nrf2-dependant transcriptional activity - cell viability counter screen (AID 720653; active means well fitted curve in the direction sought with a large enough effect in the repeat runs; an effect the other way counts as inactive or inconclusive; further: potency means the concentration at half of the fitted maximal effect); details: ARE-bla HepG2 viability, CellTiter-Glo ATP luminescence, 16 h; max response: stronger effect = lower value
# In short: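 ARE-bla HepG2 cells (2,000/well) rested 5 hrs at 37C/5% CO2, then exposed to compounds in DMSO for 16 hrs. Viability was read in the same wells as intracellular ATP by luminescence, 30 min at room temperature after reagent addition.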
# [9] = target: Nuclear receptor ROR-gamma (Homo sapiens) (UniProt P51449); assay: qHTS assay for small molecule antagonists of the retinoid-related orphan receptor gamma (ROR-gamma) signaling pathway (AID 651802);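 further: CHO cells with doxycycline-induced ROR-gamma expression; series mostly up to about 92 µM; nearly all actives have a fitted effect of over 60% in size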
# Chain of Nuclear receptor ROR-gamma (Homo sapiens) (P51449 whole entry, looked up): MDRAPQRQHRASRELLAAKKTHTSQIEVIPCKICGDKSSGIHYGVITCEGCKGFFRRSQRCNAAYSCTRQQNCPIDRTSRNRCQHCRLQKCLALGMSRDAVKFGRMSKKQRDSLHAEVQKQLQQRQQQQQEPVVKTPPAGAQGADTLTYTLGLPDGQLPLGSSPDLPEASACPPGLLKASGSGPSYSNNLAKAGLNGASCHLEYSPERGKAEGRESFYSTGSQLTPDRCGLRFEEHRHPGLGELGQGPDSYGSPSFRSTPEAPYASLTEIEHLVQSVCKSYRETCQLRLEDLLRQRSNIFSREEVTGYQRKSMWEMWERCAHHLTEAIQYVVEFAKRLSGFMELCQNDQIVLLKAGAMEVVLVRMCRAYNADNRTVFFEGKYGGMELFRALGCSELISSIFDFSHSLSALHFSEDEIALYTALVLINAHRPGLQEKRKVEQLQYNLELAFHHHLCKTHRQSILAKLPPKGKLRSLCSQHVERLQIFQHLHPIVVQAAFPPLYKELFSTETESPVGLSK
# In short: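 Steps: cells dispensed; compound or DMSO transferred by pin tool; doxycycline added to induce the ROR response element-driven luciferase; plates held 16hr at 37C; ONE-Glo added and luminescence measured.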
# [10] = qHTS assay for small molecule antagonists of the retinoid-related orphan receptor gamma (ROR-gamma) signaling pathway - cell viability counter screen (AID 720652; active means well fitted curve in the direction sought with a large enough effect in the repeat runs; an effect the other way counts as inactive or inconclusive;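 further: CHO reporter cells with doxycycline-induced ROR-gamma expression; series mostly up to about 92 µM; compound exposure lasted 16 hr before ATP read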)
# In short: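 Steps: seed CHO cells bearing TET-inducible ROR and ROR response element-luciferase; rest 5 hr at 37 C; add compound, then doxycycline; incubate 16 hr; add CellTiter-Glo and read luminescence as ATP-based viability.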
smiles,measurement,setting,value
CCN(CC)CCOc1ccc(Nc2ncc3cc(-c4c(Cl)cccc4Cl)c(=O)n(C)c3n2)cc1,Potency,[1],0.00972 nM (active)
same,outcome,[2],inactive
Nc1cccc2c1CN(C1CCC(=O)NC1=O)C2=O (stereo not drawn),Potency,[1],inactive
same,outcome,[2],inactive
CCOC(=O)C(C)Oc1cccc2c(=O)n(CC(=O)Nc3ccc4c(c3)OCCO4)ccc12 (stereo not drawn),Potency,[1],inactive
same,outcome,[2],inactive
same,Potency,[3],inactive
same,outcome,[4],inactive
same,Potency,[5],inactive
O=c1c(O)c(-c2ccc(O)cc2O)oc2cc(O)cc(O)c12,max response,[6],-3.16%
same,Potency,[3],inactive
same,outcome,[4],inactive
same,Potency,[5],inactive
same,Potency,[7],inactive
same,max response,[8],6.53%
c1ccc2[nH]c(-c3cscn3)nc2c1,max response,[6],-1.63% and -0.401%
same,outcome,[9],inactive
same,outcome,[10],inactive
same,max response,[8],-11.8% and -19.5%
CN(C)c1ccc2nc3ccc(=[N+](C)C)cc-3sc2c1,max response,[6],-7.81%
same,Potency,[8],10 µM (active)
Cc1cc(O)c2c(c1)C(=O)c1cc(O)cc(O)c1C2=O,max response,[6],-5.19% and -6.73%
same,outcome,[4],inactive
same,Potency,[5],inactive
same,outcome,[10],inactive
CC(C)C[C@H](NC(=O)[C@H](Cc1ccccc1)NC(=O)c1cnccn1)B(O)O,Potency,[1],inactive
same,outcome,[2],inactive
CCN(CCO)CCCC(C)Nc1ccnc2cc(Cl)ccc12 (stereo not drawn),Potency,[1],inactive
same,outcome,[2],inactive
Cc1cccc(C#Cc2ccccc2)n1,Potency,[1],inactive
same,outcome,[2],inactive
same,Potency,[3],inactive
same,outcome,[4],inactive
same,Potency,[5],2.91 µM (active)
CC1(C)NC(=O)N(c2ccc([N+](=O)[O-])c(C(F)(F)F)c2)C1=O,max response,[6],-2.93%
same,outcome,[4],inactive
same,Potency,[5],inactive
same,Potency,[7],inactive
same,max response,[8],-27.8%
CCOC(=O)C1=C(O)C(=O)N(Cc2ccccc2)C1,Potency,[1],inactive
same,outcome,[2],inactive
NS(=O)(=O)c1cc(C(=O)O)c(NCc2ccco2)cc1Cl,outcome,[9],inactive
same,Potency,[1],inactive
same,outcome,[2],inactive
same,Potency,[7],inactive
same,outcome,[10],inactive
same,max response,[8],0.113% and -9.05%
Oc1ccc(-c2nc(-c3ccc(F)cc3)c(-c3ccncc3)[nH]2)cc1,Potency,[1],17300 nM (active)
same,outcome,[2],inactive
same,Potency,[3],inactive
same,Potency,[5],inactive
CC(=O)N1CCN(c2ccc(OC[C@H]3CO[C@](Cn4ccnc4)(c4ccc(Cl)cc4Cl)O3)cc2)CC1,max response,[6],-0.168%
same,Potency,[3],inactive
same,outcome,[4],inactive
same,Potency,[5],inactive
same,Potency,[7],inactive
same,max response,[8],-20.7%
COc1c2occc2cc2ccc(=O)oc12,max response,[6],-3.1% and -0.368%
same,max response,[8],-6.22% and 0.264%
S=c1nc[nH]c2nc[nH]c12,Potency,[1],inactive
same,outcome,[2],inactive
Cc1cccc(-c2[nH]ncc2-c2ccc3ncccc3n2)n1,Potency,[1],2.92 µM (active) and 2.23 µM (active)
same,outcome,[2],inactive
Nc1nc(Cl)nc2c1ncn2[C@H]1C[C@H](O)[C@@H](CO)O1,max response,[6],-0.979%
same,Potency,[1],79300 nM (active)
same,outcome,[2],inactive
same,Potency,[7],inactive
same,max response,[8],-12.8%
N[C@@H](Cc1cc(I)c(Oc2cc(I)c(O)c(I)c2)c(I)c1)C(=O)O,max response,[6],-3.72%
same,max response,[8],-2.98%
O=Nc1c(-c2c(O)[nH]c3cc(Br)ccc23)[nH]c2ccccc12,Potency,[1],154 nM (active)
same,outcome,[2],inactive
same,Potency,[3],21.3 µM (active)
same,outcome,[4],inactive
same,Potency,[5],2.59 µM (active)
C[C@@H](N)C1CCC(C(=O)Nc2ccncc2)CC1 (stereo partly drawn),Potency,[1],inactive
same,outcome,[2],inactive
same,Potency,[3],inactive
same,outcome,[4],inactive
same,Potency,[5],inactive
CCCc1cc(=O)[nH]c(=S)[nH]1,max response,[6],-4.59% and -0.354%
same,outcome,[9],inactive
same,Potency,[7],inactive
same,outcome,[10],inactive
same,max response,[8],-7.93% and 7.26%
CS(=O)(=O)OCCCCOS(C)(=O)=O,max response,[6],-1.17% and -9.71% and -0.247%
same,outcome,[9],inactive
same,Potency,[7],inactive
same,outcome,[10],inactive
same,max response,[8],-5.06% and -4.65% and 2.24%
COC(=O)[C@H](Cc1ccccc1)NC(=O)[C@@H](N)CC(=O)O (H-Asp-Phe-OMe),max response,[6],-1.47% and -4.11%
same,outcome,[9],inactive
same,Potency,[7],inactive
same,outcome,[10],inactive
same,max response,[8],-13.7% and 2.98%
CCCCC(CC)COC(=O)C(C#N)=C(c1ccccc1)c1ccccc1 (stereo not drawn),max response,[6],-1.78%
same,Potency,[7],inactive
same,max response,[8],-8.35%
